Measured values as given in PubChem BioAssay (Tox21).
Results filed as inconclusive are left out. Values without a mark were called inactive. Activity calls are given as the source filed them. Calls come from the whole dose curve; as a rule, active = well fitted curve in the direction sought with a large enough effect in the repeat runs; inconclusive = weak or mixed curves; inactive = no such curve, though single readings can be large; an effect the other way counts as inactive or inconclusive.

Experiment: qHTS assay for identifying genotoxic compounds that show differential cytotoxicity against isogenic chicken DT40 cell lines with known DNA damage response pathways - wild type cell line (AID 743012)
Details: DT40 wild type chicken cells viability, CellTiter-Glo, 40 h; series mostly up to 68.4 µM; activity change, negative = cytotoxicity: at the top concentration
Summary of the method: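 CellTiter-Glo luminescence readout of viability in wild type DT40 cells after 40 h compound exposure at 37 C/5% CO2; 300 cells/well; reagent incubated 30 min at room temperature before reading.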
% is set by controls: 0 for no effect and ±100 for the full control effect; potency is the fitted concentration of half-maximal effect.
Note: nearly all actives have a fitted effect of over 60% in size.

| SMILES | Potency | activity change, negative = cytotoxicity [%] |
| --- | --- | --- |
| COc1cc(NCCCC(C)N)c2ncccc2c1 (configuration not stated) | 29.8 µM (active) | – |
| O=C(NCCNCC(O)COc1ccc(O)cc1)N1CCOCC1 (configuration not stated) | – | 10.9 |
| CO[C@H]1C[C@@H]2CC[C@@H](C)[C@@](O)(O2)C(=O)C(=O)N2CCCC[C@H]2C(=O)O[C@H]([C@H](C)C[C@@H]2CC[C@@H](OCCO)[C@H](OC)C2)CC(=O)[C@H](C)/C=C(\C)[C@@H](O)[C@@H](OC)C(=O)[C@H](C)C[C@H](C)/C=C/C=C/C=C/1C | 0.0094 µM (active) | – |
| CC1CC(OC(=O)C(O)c2ccccc2)CC(C)(C)C1 (configuration not stated) | 11.9 µM (active) | – |
| Cc1cccc(C)c1NC(=O)NC1=CCCN1C | – | 14.3 |
| C[C@]12C=CC(=O)N[C@@H]1CC[C@@H]1[C@@H]2CC[C@]2(C)[C@@H](C(=O)Nc3cc(C(F)(F)F)ccc3C(F)(F)F)CC[C@@H]12 | 4.22 µM (active) | – |
| O=c1oc2cc(O)ccc2s1 | – | 0.253 |
| Cc1ccc(C2(O)CCN(CCCC(=O)c3ccc(F)cc3)CC2)cc1 | 11.9 µM (active) | – |
| Cc1cc(C)c(NC(=O)C[C@H](CC(=O)O)c2cccc3ccccc23)c(C(=O)N2CCC3(CCCC3)CC2)c1 | – | 6.62 |

Experiment: qHTS assay for identifying genotoxic compounds that show differential cytotoxicity against isogenic chicken DT40 cell lines with known DNA damage response pathways - Rad54/Ku70 mutant cell line (AID 743015)
Details: DT40 Rad54/Ku70 mutant viability, CellTiter-Glo, 40 h; series mostly up to 66.8 µM; activity change, negative = cytotoxicity: at the top concentration

| SMILES | activity change, negative = cytotoxicity | Potency |
| --- | --- | --- |
| CCCCCCCCCCCCCCCCCCCCCCO | 6.94% | – |
| OC(CN1CCCCC1)c1cc(-c2ccccc2)on1 (configuration not stated) | 0.0434% | – |
| CCCCCCCCCCCCCCCC(=O)OC[C@@H](NC(=O)C(Cl)Cl)[C@H](O)c1ccc([N+](=O)[O-])cc1 | 8.84% | – |
| CC[C@H]1NC(=O)[C@@H](NC(=O)c2ncccc2O)[C@@H](C)OC(=O)[C@H](c2ccccc2)NC(=O)[C@@H]2CC(=O)CCN2C(=O)[C@H](Cc2ccccc2)N(C)C(=O)[C@@H]2CCCN2C1=O | 10.5% | – |
| NC(=O)c1ccc[n+]([C@@H]2O[C@H](COP(=O)([O-])OP(=O)(O)OC[C@H]3O[C@@H](n4cnc5c(N)ncnc54)[C@H](O)[C@@H]3O)[C@@H](O)[C@H]2O)c1 | 17.4% [at 30.7 µM] | – |
| O=C(O)CN(CC(=O)O)CC1=CC2C(=CC1=O)Oc1cc(O)c(CN(CC(=O)O)CC(=O)O)cc1C21OC(=O)c2ccccc21 (configuration not stated) | 1.97% | – |
| CCCCCCCCCCCCCCCC(=O)OC[C@@H](O)[C@H]1OC[C@H](O)[C@H]1O | 7% | – |
| C=C1CC[C@H](O)CC1=C/C=C1\CCC[C@]2(C)[C@@H]([C@H](C)CC[C@@H](O)C(C)(C)O)CC[C@@H]12 | – | 13.3 µM (active) |
| CSc1nc2cc(Oc3cccc(Cl)c3Cl)c(Cl)cc2[nH]1 | – | 21.1 µM (active) |
| N#CC(c1ccc(Cl)cc1)c1c(Cl)cc(-n2ncc(=O)[nH]c2=O)cc1Cl (configuration not stated) | – | 29.8 µM (active) |
| CN(C)CCOc1ccccc1Cc1ccccc1 (tested in a mixture with another compound) | – | 29.8 µM (active) |
| CN1CC(O)c2cc(N=NC(N)=O)c(O)cc21 (configuration not stated) | 3.23% | – |
| COC(=O)[C@H]1[C@H]2C[C@@H]3c4[nH]c5cc(OC)ccc5c4CCN3C[C@H]2C[C@H](OC)[C@@H]1OC | -16.6% | – |
| Cc1ncc(COP(=O)(O)O)c(CN)c1O | 13.2% | – |
| CNC(=O)c1c(I)c(C(=O)NCC(=O)Nc2c(I)c(C(=O)O)c(I)c(C(=O)NCCO)c2I)c(I)c(N(C)C(C)=O)c1I | 3.01% | – |
| Nc1nc2c(c(=O)[nH]1)N(C=O)C(CNc1ccc(C(=O)N[C@@H](CCC(=O)O)C(=O)O)cc1)CN2 (some centres not stated) | 4.92% [at 30.7 µM] | – |
| CCc1ccc(S(=O)(=O)O)cc1 | -2.76% | – |
| C[C@@H]1C[C@H]2[C@@H]3CCC4=CC(=O)C=C[C@]4(C)[C@@]3(F)[C@@H](O)C[C@]2(C)[C@@]1(O)C(=O)COC(=O)c1cccc(S(=O)(=O)O)c1 | -12.2% | – |
| COc1ccc(C[C@H](C)NC[C@@H](O)c2ccc(O)c(NC=O)c2)cc1 | – | 26.6 µM (active) |
| O=C(Nc1ccc(/C=C/c2ccc(NC(=O)c3cc(S(=O)(=O)O)c4cccnc4c3O)cc2S(=O)(=O)O)c(S(=O)(=O)O)c1)c1cc(S(=O)(=O)O)c2cccnc2c1O | – | 29.8 µM (active) |
| OC[C@H]1O[C@@H](O[C@H]2[C@H](O)[C@@H](O)[C@H](O)O[C@@H]2CO)[C@H](O)[C@@H](O)[C@@H]1O | 9% | – |
| CC[C@]1(O)CC2CN(CCc3c([nH]c4ccccc34)[C@@](C(=O)OC)(c3cc4c(cc3OC)N(C)[C@H]3[C@@](O)(C(N)=O)[C@H](O)[C@]5(CC)C=CCN6CC[C@]43[C@@H]65)C2)C1 (some centres not stated) | – | 0.0596 µM (active) |
| COc1ccc(C2NC(=S)N3C(c4ccc(OC)c(OC)c4)NC(=S)N23)cc1OC (configuration not stated) | – | 0.0106 µM (active) |
